AI-2 QS modul – modulates the Vibrio harveyi AI-2 quorum sensing system; activity change, % at 7.5 µM; Vibrio harveyi JMH597 AI-2 luminescence/OD600 ratio, 9 h; stronger effect = lower value; strain lacks LuxN and CqsS sensors; 0 = neutral-control median; 300,000 compounds, 0.4% hits; in the data active = activity change below about -75%, passing the limit was not always enough; inconclusive = no clear call, values can overlap the other calls;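 also: luminescence divided by OD600 gain over 9 h not by final OD600 alone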
HIF activator – HIF pathway transcriptional activation; U2OS HRE-luciferase reporter, luminescence; normalized: DMSO 0%, desferrioxamine 100%; activation, % at 7.5 µM (by protocol); 300,000 compounds, 0.32% hits; AID 1910;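 active = mean activation of at least 10% of the iron chelator positive control signal, with at least half of replicates also reaching 10%; inconclusive = mean and replicate majority disagree about reaching 10%; inactive = mean and most replicates under 10%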
PGC1a acetyl inh – lowers PGC1a acetylation signal in U2OS cells | AlphaScreen anti-acetyl-lysine; with virally co-expressed GCN5 acetyltransferase | inhibition, % at 15.6 µM | 350,000 compounds, 0.17% hits | AID 651687;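 active = every replicate shows inhibition of at least 40%; inconclusive = mean inhibition at least 40% but some replicate below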;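 also: 0% = neutral control wells and 100% = positive control wells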
Rce1 inh – blocks yeast Ras-converting enzyme | AID 2563 | 290,000 compounds, 0.27% hits | Q03530 | yeast membranes, quenched prenylated peptide cleavage fluorescence | calls only;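 active = fall in fluorescence gain of 50% or more versus controls, with final raw signal at or below 3038400; inconclusive = same 50% fall but final raw signal above 3038400; inactive = fall in fluorescence gain under 50%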;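 also: plate controls were neutral control wells for no effect and wells lacking membranes for full effect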
Target sequence (Q03530 whole entry, looked up): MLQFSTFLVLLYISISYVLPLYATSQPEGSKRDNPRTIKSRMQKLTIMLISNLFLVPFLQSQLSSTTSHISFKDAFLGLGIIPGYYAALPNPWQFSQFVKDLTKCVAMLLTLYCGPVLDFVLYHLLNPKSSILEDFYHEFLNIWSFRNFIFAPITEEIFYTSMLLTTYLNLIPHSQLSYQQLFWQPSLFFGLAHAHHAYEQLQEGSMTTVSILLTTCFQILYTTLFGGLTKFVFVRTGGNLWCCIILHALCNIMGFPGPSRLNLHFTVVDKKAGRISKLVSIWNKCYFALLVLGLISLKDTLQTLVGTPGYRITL
C2C12 statin – suppression of simvastatin myotoxicity | C2C12 myotubes + simvastatin, ATP luminescence, 48 h; scaled: DMSO 0, geranylgeraniol control 100 | rescue of ATP level, % at 7.49 µM | 330,000 compounds, 0.78% hits;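 active = mean ATP rescue above about 67%, or every replicate alone reaching that limit, limit read from the data, passing the limit was not always enough; inconclusive = no clear call, values can overlap the other calls; inactive = mean under the limit and some replicate under it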;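 also: myotubes were challenged with 10 µM simvastatin during compound exposure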
* marks the source's active call; other numbers are inactive results; i = inactive; ? = inconclusive; . = not tested or not shown; + = active, no number. The list is not random: actives were taken first. Their share in the collection is about 1.3%.

SMILES | AI-2 QS modul | HIF activator | PGC1a acetyl inh | Rce1 inh | C2C12 statin
O=C(COc1ccc2c3c(c(=O)oc2c1)CCC3)NCC(O)c1ccccc1 (configuration not stated) | 22 | 0 | -2 | i | 10
C[C@H](CO)N1C[C@H](C)[C@@H](CN(C)Cc2ccc(Oc3ccccc3)cc2)Oc2ccc(NC(=O)CCC(F)(F)F)cc2CC1=O | . | . | -5 | . | 93*
COc1ccc(C2CC(c3ccc4ccccc4c3)=NN2C(=O)CNC2CCCCC2)cc1 (configuration not stated) | 15 | -6 | . | + | .
C[C@H]1CN([C@@H](C)CO)C(=O)c2cc(C#CC3CCCC3)cnc2O[C@@H]1CN(C)S(=O)(=O)c1cccc(F)c1 | . | . | -17 | . | 57
COc1ccc(NC(=S)NCc2cccnc2)cc1OC | 14 | -1 | . | i | .
O=C1c2ccc(-c3ccc4c(c3)C(=O)N(CCCO)C4=O)cc2C(=O)N1CCCO | 13 | 0 | 70* | i | -2
CN(C)C(=O)c1cccc(-c2ccc([C@H]3[C@H]4CN(C(=O)C5CC5)CC(=O)N4[C@H]3CO)cc2)c1 | . | . | 5 | . | .
NC1=NC(=Nc2ccccc2)c2ccccc21 | 4 | 0 | 11 | i | 134*
COc1cc(OC)c(NC(=O)CCNS(=O)(=O)c2cc(Br)cnc2N)cc1Cl | -4 | 1 | -10 | i | 94*
O=C(NN=Cc1ccc(O)cc1)C(=O)NN=Cc1ccc(O)cc1 | . | . | 3 | . | 7
O=C(Nc1ccc2c(c1)OCO2)c1ccc2nc[nH]c2c1 | -2 | 3 | -12 | i | 86*
COc1cc([C@@H]2c3cc4c(cc3[C@@H](NC3CCN(Cc5ccccc5)CC3)[C@H]3COC(=O)[C@H]23)OCO4)cc(OC)c1O | 7 | 15* | . | i | .
CN(C[C@H]1N[C@@H](CO)[C@@H]1c1ccc(C2=CCCC2)cc1)C(=O)c1ccc(F)cc1 | . | . | 79* | . | -452
O=C(NC[C@@H]1CC[C@H]2[C@H](CN2Cc2ccccc2F)O1)C1CC1 | . | . | -2 | . | .
C[C@@H]1CCCCO[C@@H](CN(C)Cc2ccc(C(=O)O)cc2)[C@@H](C)CN([C@@H](C)CO)C(=O)c2cc(NC(=O)c3ccncc3)ccc2O1 | . | . | -1 | . | .
Oc1[nH]c2ccccc2c1C=NCC1CCCO1 (configuration not stated) | -1 | 0 | -2 | i | 121*
O=C1CN(C(=O)COC(=O)CCSc2ccccc2Cl)c2ccccc2N1 | 29 | 1 | 5 | i | 106*
COc1ccc(N/C=C\C(=O)c2ccc3c(c2)OCO3)cc1 | 11 | 13* | -7 | i | .
CO[C@@H]1CN(C)C(=O)c2ccc(NC(=O)c3ccccc3)cc2OC[C@@H](C)N(C(=O)C2CC2)C[C@@H]1C | . | . | -10 | . | -22
O=c1cc(N2CCN(c3ccccc3)CC2)[nH]c(=O)n1C1CCCCC1 | -6 | -1 | 6 | i | -120
C[C@@H]1CN([C@@H](C)CO)C(=O)Cc2cc(NC(=O)Cc3cn(C)c4ccccc34)ccc2O[C@H]1CN(C)S(=O)(=O)c1ccc(Cl)cc1 | . | . | -16 | . | 3
C/C(=N\Nc1ccc2nncn2n1)c1ccccn1 | ? | 129* | 22 | i | .
O=C(CCCOc1ccc(Cl)cc1Cl)N/N=C/c1ccccc1 | 26 | 1 | . | i | .
CCC(=O)N[C@@H]1CC[C@@H](CCn2cc(-c3cccc(OC)c3)nn2)O[C@H]1CO | . | . | 7 | . | -1
CCCC(=O)Nc1ccc2c(c1)C(=O)N(C)[C@@H]1CC[C@@H](CC(=O)NCCN3CCCCC3)O[C@H]1CO2 | . | . | 1 | . | -3
Cc1onc(-c2ccccc2)c1C(=O)Nc1ccc(S(=O)(=O)N2CCCC2)cc1 | 10 | 87* | . | i | .
Cc1ccc(-c2nnn(CC(=O)N(CCCO)C(C(=O)NC3CCCC3)c3ccc(Cl)cc3)n2)o1 (configuration not stated) | 19 | 0 | -14 | i | 80*
COc1ccc(NC(=O)N[C@@H]2CC[C@@H](CCn3cc(-c4ccccc4)nn3)O[C@H]2CO)cc1 | . | . | -1 | . | -3
Cc1cnc(-c2nnc(N(C)C(=O)c3cccnc3)s2)cn1 | 27 | 1 | -4 | i | 108*
COC(=O)[C@H]1[C@H](CO)[C@H]2Cn3c(ccc(-c4ccccc4)c3=O)[C@H]2N1S(C)(=O)=O | . | . | . | . | -28

Assay outcomes deposited in PubChem BioAssay by Broad Institute.
